Experimental data reported in PubChem BioAssay AID602261 (Sanford-Burnham Center for Chemical Genomics, 2012).
Out of some 360,000 compounds screened, about 2,400 (0.67%) were called active.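 Rule for the calls: active = compounds whose normalised, plate-corrected inhibition of enzyme fluorescence in the single-dose primary screen is 50% or more; inactive = the rest.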 The full list was thinned out, with actives kept by preference.

molecular target: Fatty acid synthase (Homo sapiens) (UniProt P49327); test: FAS thioesterase domain inhibitors, primary screen, biochemical, fluorescence intensity, uHTS (AID 602261); details: recombinant FAS-TE, OMFH fluorogenic substrate, fluorescence endpoint; at 15 µM; hits give high values;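 note: 0% = DMSO with enzyme and 100% = substrate without enzyme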
Sequence (P49327 whole entry, looked up, the tested form may be a part): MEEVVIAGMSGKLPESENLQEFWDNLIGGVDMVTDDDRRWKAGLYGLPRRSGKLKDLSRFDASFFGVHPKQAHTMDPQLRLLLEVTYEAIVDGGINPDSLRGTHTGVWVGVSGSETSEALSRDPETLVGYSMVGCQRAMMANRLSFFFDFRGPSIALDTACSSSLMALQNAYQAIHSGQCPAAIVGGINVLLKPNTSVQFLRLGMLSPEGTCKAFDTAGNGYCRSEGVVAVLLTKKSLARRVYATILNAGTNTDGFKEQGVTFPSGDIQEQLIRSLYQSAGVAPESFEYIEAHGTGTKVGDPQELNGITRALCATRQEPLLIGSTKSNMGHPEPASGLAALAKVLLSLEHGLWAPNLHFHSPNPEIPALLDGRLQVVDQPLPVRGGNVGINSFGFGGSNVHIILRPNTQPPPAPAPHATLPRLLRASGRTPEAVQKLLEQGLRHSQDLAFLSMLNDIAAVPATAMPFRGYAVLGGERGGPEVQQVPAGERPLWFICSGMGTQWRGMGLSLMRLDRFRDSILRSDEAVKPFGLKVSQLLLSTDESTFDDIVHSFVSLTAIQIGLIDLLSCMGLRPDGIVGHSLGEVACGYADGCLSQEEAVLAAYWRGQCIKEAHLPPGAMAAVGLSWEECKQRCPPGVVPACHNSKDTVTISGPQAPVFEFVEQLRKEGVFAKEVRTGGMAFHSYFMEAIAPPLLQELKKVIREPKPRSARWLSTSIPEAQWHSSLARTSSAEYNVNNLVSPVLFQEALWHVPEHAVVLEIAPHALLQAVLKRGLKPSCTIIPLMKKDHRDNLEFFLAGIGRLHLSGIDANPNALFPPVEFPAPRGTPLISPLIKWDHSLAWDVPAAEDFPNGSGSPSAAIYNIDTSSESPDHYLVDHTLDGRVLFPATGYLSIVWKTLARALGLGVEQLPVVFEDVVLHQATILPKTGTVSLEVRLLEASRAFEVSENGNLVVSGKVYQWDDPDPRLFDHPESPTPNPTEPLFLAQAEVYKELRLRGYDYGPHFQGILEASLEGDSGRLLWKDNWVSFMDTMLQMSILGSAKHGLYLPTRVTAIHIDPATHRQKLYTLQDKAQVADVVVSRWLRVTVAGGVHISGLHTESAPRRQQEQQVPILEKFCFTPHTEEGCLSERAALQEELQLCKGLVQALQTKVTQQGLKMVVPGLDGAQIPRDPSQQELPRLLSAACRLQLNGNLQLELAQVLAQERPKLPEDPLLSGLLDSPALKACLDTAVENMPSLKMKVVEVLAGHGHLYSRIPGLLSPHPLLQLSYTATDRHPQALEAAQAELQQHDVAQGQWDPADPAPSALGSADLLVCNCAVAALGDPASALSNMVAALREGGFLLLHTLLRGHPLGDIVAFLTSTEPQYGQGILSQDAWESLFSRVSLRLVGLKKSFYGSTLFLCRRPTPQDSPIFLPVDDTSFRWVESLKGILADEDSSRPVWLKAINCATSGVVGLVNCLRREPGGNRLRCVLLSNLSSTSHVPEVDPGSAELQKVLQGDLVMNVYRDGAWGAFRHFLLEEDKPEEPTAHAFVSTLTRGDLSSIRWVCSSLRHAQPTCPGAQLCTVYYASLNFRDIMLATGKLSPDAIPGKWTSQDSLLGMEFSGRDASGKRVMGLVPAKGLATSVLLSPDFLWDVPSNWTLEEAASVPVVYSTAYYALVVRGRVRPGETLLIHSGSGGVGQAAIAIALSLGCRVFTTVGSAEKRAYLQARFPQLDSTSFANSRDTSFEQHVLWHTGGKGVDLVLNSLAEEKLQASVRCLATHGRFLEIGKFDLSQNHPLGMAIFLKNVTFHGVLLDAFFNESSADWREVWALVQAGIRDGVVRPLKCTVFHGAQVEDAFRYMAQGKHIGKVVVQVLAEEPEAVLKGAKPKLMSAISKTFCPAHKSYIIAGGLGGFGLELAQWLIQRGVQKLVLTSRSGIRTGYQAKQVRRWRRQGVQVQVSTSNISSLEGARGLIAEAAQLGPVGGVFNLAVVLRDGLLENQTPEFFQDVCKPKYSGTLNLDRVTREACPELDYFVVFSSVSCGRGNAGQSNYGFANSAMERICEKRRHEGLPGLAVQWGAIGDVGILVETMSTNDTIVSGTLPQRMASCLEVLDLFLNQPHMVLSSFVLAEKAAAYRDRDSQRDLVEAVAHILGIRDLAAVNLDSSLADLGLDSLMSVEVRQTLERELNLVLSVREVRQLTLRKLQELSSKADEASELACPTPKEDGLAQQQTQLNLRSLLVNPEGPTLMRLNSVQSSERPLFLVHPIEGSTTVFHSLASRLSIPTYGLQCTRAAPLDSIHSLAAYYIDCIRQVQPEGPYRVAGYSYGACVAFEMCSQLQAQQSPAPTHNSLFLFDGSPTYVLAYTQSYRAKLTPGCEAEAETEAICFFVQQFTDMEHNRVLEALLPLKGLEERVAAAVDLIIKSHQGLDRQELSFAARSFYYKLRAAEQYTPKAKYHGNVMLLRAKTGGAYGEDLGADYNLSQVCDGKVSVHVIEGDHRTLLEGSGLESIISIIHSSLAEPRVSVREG

inhibition, active:
COc1ccc(S(=O)(=O)N2CCCCC2)cc1NC(=O)c1cc([N+](=O)[O-])ccc1N1CCOCC1 86.5%
COc1ccccc1C1CC(=O)n2c(nc(-c3ccccc3)c2-c2ccccc2)S1 (configuration not stated) 54.5%
COc1cc(-c2noc(C3CCCN(S(=O)(=O)c4cccc(Cl)c4)C3)n2)cc(OC)c1OC (configuration not stated) 50.7%
Cc1ccc(S(=O)(=O)N2CC[C@H]3[C@@H](C2)C(=O)C[C@@H](c2ccccc2)N3S(=O)(=O)c2ccc(C)cc2)cc1 79.6%
O=c1oc(-c2ccco2)nc2sc3c(c12)CCCCC3 59.2%
CC(C)(C)NC(=O)NC(=O)COC(=O)Cc1ccc(Cl)cc1Cl 69.5%
CCOc1cc(/C=C(/C#N)c2ccc(Cl)cc2)cc(Cl)c1OCC(=O)O 53.1%
O=C(CC(c1ccccc1)c1ccccc1)NCC(O)c1ccc([N+](=O)[O-])cc1 (configuration not stated) 50.4%
CCOC1=C2[C@H]([C@H]3C(=O)N(c4ccccc4)C(=O)[C@H]3C1)[C@@H](c1ccccc1)N(S(=O)(=O)c1ccc(C)cc1)[C@H]2c1ccccc1 69.2%
O=C1NC(Cc2ccccc2)c2nc3ccc(Br)cc3c(=O)n2-c2cc3ccccc3cc21 (configuration not stated) 84.7%
COc1ccc(CNC(=O)C[C@H]2C[C@H](C(=O)N3CCOCC3)[C@@]3(CCC4CCCC4)c4[nH]c5ccc(Cl)cc5c4CCN3C2=O)cc1OC 89%

inhibition, inactive:
Cc1cccc([C@@H]2[C@@H]3C(=O)N(C)C(=O)[C@@H]3[C@@H]3C(=O)Nc4ccccc4C(=O)N23)c1 -6.8%
CCCCc1nc2cc(C(=O)NCCc3cnn(C)c3)ccc2o1 -2.8%
Cc1ccc(C2C(C#N)C(C#N)N3CCCN23)cc1 (configuration not stated) -18.8%
CC1CCCCC1NC(=O)C1CCCN1S(=O)(=O)c1cccc2nsnc12 (configuration not stated) -4.8%
Cc1ccc(N2C(=O)N3[C@@H]4c5ccccc5OC[C@@H]4[C@@H](c4ccccc4)[C@@]3(C)C2=O)cc1 48.3%
O=C(NCCO)c1cccc(-c2cccc3nccn23)c1 -6.3%
COc1cccc(-n2nc(C(=O)N3CCN(Cc4ccccc4)CC3)c3ccccc3c2=O)c1 3.5%
CC(C)C[C@H](NC(=O)NCCc1ccc(Cl)cc1)C(=O)O -6.2%
O=[N+]([O-])c1ccc(CN2CC(N3CC=CC3)CS2(=O)=O)cc1 (configuration not stated) -9.2%
COC(=O)CN(c1cccc(C(C)=O)c1)S(C)(=O)=O -7%
O=C(O)c1ccc(COc2c(F)c(F)cc(F)c2F)o1 -6.9%
O=C(c1ccc2c(c1)C(=O)N(c1ccc(Cl)cc1)C2=O)N1CCN(c2ccccn2)CC1 -5.5%
Cn1ncc2c(NNC(=O)Cc3cccc4ccccc34)ncnc21 -10.1%
CC1(C)O[C@@H]2[C@H](O1)[C@@H](COS(=O)(=O)O)O[C@H]2n1ccc(=O)[nH]c1=O -13.4%
Cc1cccc(C(=O)OCC(=O)NC(C)C2CC3CCC2C3)c1O (configuration not stated) 20.1%
CCC(C)(C)NC(=O)c1cc([N+](=O)[O-])ccc1N1CCCCC1 9.2%
CCCn1c(SCC(=O)Nc2ccc(C)c(S(=O)(=O)N3CCOCC3)c2)n[nH]c1=O -3.3%
COc1ccc([N+](=O)[O-])cc1N(CC(O)CN(CC(C)C)CC(C)C)S(=O)(=O)c1ccc(C)cc1 (configuration not stated) 32.7%
COC(=O)c1cc(Oc2ccc(S(=O)(=O)N3CCOCC3)cc2[N+](=O)[O-])cc(C(=O)OC)c1 38.3%
O=C(O)c1ccccc1N=N/C(=N/Nc1cc(S(=O)(=O)O)ccc1O)c1ccccc1 3.7%
O=[N+]([O-])c1cc([N+](=O)[O-])c(Oc2cc(F)cc(F)c2F)cc1NN1CCCCC1 11.3%
Cc1cc(C)c2c(=O)n3c(nc2c1)C(CC(C)C)NC(=O)c1cc2ccccc2cc1-3 (configuration not stated) 2.3%
CCN1CCN(c2nc(Nc3cc(OC)ccc3OC)nc(Nc3cc(OC)ccc3OC)n2)CC1 32.9%
Nc1c(C(=O)O)cnn1-c1ccccc1 -1.5%
Nc1nnnn1/N=C/c1cc([N+](=O)[O-])ccc1O -3.3%
O=C(COC(=O)Cc1ccc([N+](=O)[O-])cc1)NC1CCCCCC1 22.7%
O=C(COc1ccc(Cl)cc1)NCCC1=CCCCC1 15.7%
C[n+]1cc(-c2ccccc2)oc1-c1ccccc1 -4.9%
O=C(Nc1ccnn1C1CCN(C/C=C/c2ccc(F)cc2)CC1)C1CCCC1 -0.7%
COCCNc1nc2nonc2nc1N1CCCC1c1nccs1 (configuration not stated) -8.3%
COc1cc(C2C(C(=O)OCCC#N)=C(C)NC3=C2S(=O)(=O)c2ccccc23)cc(OC)c1OC (configuration not stated) -7.7%
CCN(CC)c1ccc(S(=O)(=O)N2CCOCC2)cc1NC(=O)CSc1cccc[n+]1[O-] -33.9%
O=C1OCCN1C(=O)[C@H]1[C@H](c2ccccc2)C(c2ccc(F)cc2)=NN1c1ccccc1 41.9%
CC1(c2ccccc2Cl)NC(=O)N(CC(=O)NC(=O)NCc2ccco2)C1=O (configuration not stated) -2.3%
COc1ccccc1C(=O)OCC(=O)Nc1cccc(S(=O)(=O)NC2=NCCCCC2)c1 -6.9%
CCCc1nc2scc(-c3ccc(C)cc3)c2c(=O)n1N -1.6%
